# An excerpt weighted towards active compounds, which were near 2.8% of everything screened.
# PI4K2A inh: inhibitors of human PI4K2A. Q9BTU6. purified PI4K2A, ADP-Glo luminescence, 1 h; hits give low values. actives 0.13% (n = 420,000). activity change, negative = inhibition, % at 76.9 µM; in the data active = activity change below about -50%; inconclusive = mostly about -30% to -49%;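 note: -100% = wells without enzyme as full effect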
#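 ADP-Glo luminescence measured ADP generated by PI4K2A enzyme (4 ug/mL before mixing) with 1.2 mM PI substrate (pre-mix) and 300 microM ATP (pre-mix). Tris pH7.5 buffer with MgCl2, Triton X-100; 1 h reaction at ambient temperature.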
# pAkt inh: inhibitors of Akt phosphorylation; actives 0.32% (n = 360,000); Neuro2A IGF-stimulated pAkt S473 HTRF, 20 min; hits give low values; activity change, % for hits at 50 µM; in the data active = activity change below about -80%; inconclusive = mostly about -51% to -80%; note: % is set by controls: 0 for no effect and ±100 for the full control effect
#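 Neuro2A cells in DMEM with 0.5% FBS, overnight at 37 deg C, given compound at single 50 µM final, then IGF (6 nM final) for 20 min at 37 deg C. Lysed; phospho-Akt Ser473 by HTRF after 24 h, 665/615 ratio.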
# D3 antag: blocks the human D3 dopamine receptor. P35462. max response, negative = inhibition, %. actives 2.5% (n = 360,000). D3R cells, DiscoveRx beta-arrestin luminescence, antagonist mode; hits give low values; in the data active = max response below about -50%; inconclusive = no clear call, values can overlap the other calls; note: % is set by controls: 0 for no effect and ±100 for the full control effect
# Target sequence (P35462 whole entry, looked up): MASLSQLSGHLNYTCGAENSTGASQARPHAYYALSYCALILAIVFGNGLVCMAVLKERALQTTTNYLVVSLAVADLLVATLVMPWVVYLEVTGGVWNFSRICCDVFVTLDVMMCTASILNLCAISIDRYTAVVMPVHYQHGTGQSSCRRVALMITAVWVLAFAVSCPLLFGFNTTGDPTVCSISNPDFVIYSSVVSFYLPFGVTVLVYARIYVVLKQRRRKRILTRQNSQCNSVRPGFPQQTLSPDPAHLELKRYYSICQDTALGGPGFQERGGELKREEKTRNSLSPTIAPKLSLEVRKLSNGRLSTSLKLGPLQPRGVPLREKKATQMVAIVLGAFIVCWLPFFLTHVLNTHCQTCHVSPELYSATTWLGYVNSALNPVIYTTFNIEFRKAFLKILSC
#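 Cells plated overnight at 1500 cells/well, then exposed to library compounds with dopamine controls for 90 minutes at 37 degrees C. DiscoveRx reagent added for 30–60 minutes at room temperature; luminescence read, quantitative HTS format.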
# RGS4 inhibitor: inhibitors of human regulator of G protein signaling 4 | actives 0.039% (n = 390,000) | Transcreener GDP fluorescence polarization, RGS4-accelerated GTP hydrolysis | Potency, µM (titrated, usually from 114 µM), for inactives: top-dose activity change, negative = inhibition, most hits filed as inhibitors; active = well fitted inhibition curve with a large enough effect; inconclusive = small, poorly fitted or top-dose-only effect; inactive = no such curve, though single readings can be large or run the other way; note: potency is the fitted concentration of half-maximal effect; % is set by controls: 0 for no effect and ±100 for the full control effect; nearly all actives have a fitted effect of over 75% in size
# Target sequence (P49798 whole entry, looked up): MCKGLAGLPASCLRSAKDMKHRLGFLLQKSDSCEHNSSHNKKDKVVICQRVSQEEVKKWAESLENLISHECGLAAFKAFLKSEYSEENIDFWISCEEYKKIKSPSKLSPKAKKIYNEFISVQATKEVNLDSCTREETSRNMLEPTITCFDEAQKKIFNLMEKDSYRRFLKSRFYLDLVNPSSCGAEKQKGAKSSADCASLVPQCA
#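 MLSMR compounds (23 nl, pin-transferred) preincubated 10 min at room temperature with a 500nM (2x) first reagent, then RGS4 at 900nM (2x) plus Transcreener GDP mix added; fluorescence polarization (620/688 nm) read before and after 90 min at 30 °C.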
# D3 ag: agonists of human D3 dopamine receptor; D3R DiscoveRx beta-arrestin cells, luminescence, 90 min; P35462; actives 0.58% (n = 410,000); AID 652048; max activation, %; in the data active = max activation above about 30%; note: 0% is about no effect
#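 Agonist mode: compounds and dopamine controls were applied to plated cells for 90 min at 37 degrees C after an overnight attachment at 1500 cells/well. Luminescent read-out followed 30 - 60 minutes at room temperature with DiscoveRx detection reagent.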
# LDHA block: blocks human lactate dehydrogenase A; P00338; purified LDHA, NADH/diaphorase-resazurin fluorescence; hits give low values; activity change, % (values are at about 110 or 230 µM); actives 0.15% (n = 480,000); AID 1347041; in the data active = activity change below about -30%; inconclusive = mostly about -25% to -30%;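 note: plate controls were DMSO wells for no effect and wells without enzyme for full effect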
#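 Remaining NADH was detected by diaphorase (0.133 mg/mL) converting 37 µM resazurin to fluorescent resorufin, read at 0 and 20 minutes. The preceding 5-minute room-temperature reaction used 2 nM LDHA, 0.2 mM sodium pyruvate and 0.06 mM NADH at pH 7.4.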
# * hit, by the source's call; i = inactive; ? = inconclusive; nt = not tested or not shown; ! = not active in a repeat; [ ] = another dose, or the depositor's remark.
SMILES,PI4K2A inh,pAkt inh,D3 antag,RGS4 inhibitor,D3 ag,LDHA block
CSc1ccc(CN2CCC(C)(Oc3ccc(F)cc3)C2)cc1 (centres undefined),0,i,-112*,nt,-11,-5
CCC(CC)C(=O)N(C)c1c(C)nc2c(OCCC3CCCCC3)cccn12,-3,i,-50*,nt,-15,3
COc1ccc(S(=O)(=O)N2CCN(C(=O)[C@H](Cc3ccccc3)NC(=O)c3ccco3)CC2)cc1,-5,i,1,8%,-1,-11
Cc1cc(S(=O)(=O)Nc2ccc(F)c(C(F)(F)F)c2)sc1C(=O)O,nt,nt,nt,nt,nt,-3
Cc1c(-c2ccccc2)oc2c(C(=O)NCCN(C)C)cccc2c1=O,nt,nt,nt,nt,nt,0
Cc1ccc(NC(=O)C(C)Sc2ccc(C)cc2C)cc1 (centres undefined),nt,nt,nt,nt,nt,1
Cc1cc(Sc2ccc([N+](=O)[O-])cn2)ccc1Br,3,i,-20,-19%,3,3
OCCN1CCN(Cc2cc(Br)cc(Br)c2O)CC1,-1,nt,-51*,-22%,-26,2
CN(C(=O)COC(=O)c1ccc2c(c1)NC(=O)CS2)C1CCS(=O)(=O)C1 (centres undefined),-4,-108%*,-12,-11%,-6,-5
C(=N\Nc1nc(Nc2ccccc2)nc(N2CCOCC2)n1)/c1c[nH]c2ccccc12,4,i,-62*,-5%,5,-13
O=[N+]([O-])c1cc(CN2CCCCCC2)ccc1O,-3,i,?,-12%,-14,3
Cc1cc(Sc2ncnc(N)c2[N+](=O)[O-])ncn1,0,i,-71*,-26%,-27,-1
Cn1c2ccccc2c(=O)c2cc(C#Cc3ccc(N)cc3)ccc21,4,i,65,-14%,59*,-2
CC(C(=O)Nc1ccccc1)N(C)Cc1ccc2ccccc2c1 (centres undefined),nt,nt,nt,nt,nt,-2
NCC(Cc1ccccc1F)c1ccccc1 (centres undefined),nt,nt,nt,nt,nt,3
O=C(NCCCNCc1ccccc1)c1ccccn1,-1,i,-66*!,-45%,-15,-2
COC(=O)C(C)Sc1ccc2nnc(-c3ccc(F)cc3)n2n1 (centres undefined),5,i,-21,-2%,-20,-14
COc1ccc(-c2csc(-c3nc(-c4ccc(C)cc4C)cs3)n2)cc1,nt,nt,nt,nt,nt,-2
CC(=O)Nc1cc(-c2cccc(C(=O)NCCN(C)C)c2)cn2c(-c3ccc(S(C)(=O)=O)cc3)cnc12,4,i,-8,nt,1,-1
O=C(C[n+]1cccc(CNC(=O)c2ccc(OC(F)F)cc2)c1)Nc1cccc(C(F)(F)F)c1,-4,i,-51*,-26%,-3,2
CC(C)CNC(=O)c1ccccc1NC(=O)Nc1ccccc1,4,-105%*,30,1%,0,-2
CC(C)=C1CC[C@H](C)[C@](C)(COc2ccc3ccc(=O)oc3c2)[C@H]1CCC(=O)O,nt,nt,nt,nt,nt,-11
O=C(O)c1cc(O)c2c(c1)[C@@H]([C@H]1c3cc(C(=O)O)cc(O)c3C(=O)c3c(O[C@@H]4O[C@H](CO)[C@@H](O)[C@H](O)[C@H]4O)cccc31)c1cccc(O[C@@H]3O[C@H](CO)[C@@H](O)[C@H](O)[C@H]3O)c1C2=O,-64*,i,-50*,-120%,-20,-14
CCOC(=O)CNC(=O)CNC(=O)c1ccc(OC)cc1,1,-108%*,-8,-9%,-2,-3
CS(=O)(=O)c1ccc(Sc2nc3ccccc3s2)c([N+](=O)[O-])c1,1,i,-15,-25%,-1,-14
SMILES,PI4K2A inh,pAkt inh,D3 antag,RGS4 inhibitor,D3 ag,LDHA block
CC(C)c1ccc(CCNC(=S)Nc2ccc(Cl)cc2Cl)cc1,nt,nt,nt,nt,nt,-2
O=S(=O)(Nc1nc2ccccc2[nH]1)c1ccc(Cl)cc1,-5,i,-22,-5%,-6,-3
O=C(NCCN1CCCC1)c1ccc(Br)cc1,-1,i,-77*,-23%,-33,-6
O=C1C(Nc2ccccc2)=C(N2CCCCC2)C(=O)c2ccccc21,-26,i,-60*,-19%,-3,23
Cn1c(C(=O)NCc2cccnc2)cc2sccc21,-6,-83%*,6,-6%,-11,-6
Cc1c(O)ccc2c(CN(C)CCOc3ccccc3)cc(=O)oc12,nt,nt,nt,nt,nt,9
Clc1nc(NCc2ccco2)c2ccccc2n1,nt,nt,nt,nt,nt,-4
O=C(NCc1cccnc1)c1ccc(-c2cccc(Cl)c2Cl)o1,1,i,-25,-44%,-17,-7
Cc1ccc(Sc2ccc(CN3CCCCC3)cc2[N+](=O)[O-])cc1,-4,i,-106*,22%,-1,-3
COc1cc(C(C)=O)ccc1OCC(O)CN1CCN(c2ccccn2)CC1 (centres undefined),3,i,7,-23%[56.9 µM],78*,0
CCc1cccc(NC(=O)Nc2ccc(OC)cc2)c1,nt,nt,nt,nt,nt,-1
O=C(CS(=O)CC(=O)N(CC(=O)NC1CCCC1)C1CCCCC1)Nc1ccc(F)cc1 (centres undefined),0,i,52,14%,1,-1
CCCOCc1ccc(O)c2ncccc12,-19,i,-71*,20%,-12,10
COc1ccc(C(CNC(=O)c2oc3ccc(F)cc3c2C)N2CCCCC2)cc1 (centres undefined),-2,i,-104*,-13%,-23,2
CCCc1nc2nc(C)[nH]n2c(=O)c1NC(=O)Nc1cccc(C(F)(F)F)c1,nt,nt,nt,nt,nt,39
COc1ccc(S(N)(=O)=O)cc1C(=O)NCCCN1CCN(c2ccc(C)cc2)CC1,2,i,-71*,-6%,-10,-1
Cc1cc(C)n(Cc2n[nH]c(=S)n2Cc2ccccc2)n1,9,i,49,-24%,-4,1
COc1cc(OC)cc(-c2sc3ccc(OC)cc3c2C#CCO)c1,-7,i,2,-3%,40*,1
O=[N+]([O-])c1cc(Cl)cc(/C=N/NC(=S)Nc2ccc(S(=O)(=O)N3CCOCC3)cc2)c1O,17,i,-54*,34%[11.4 µM],-19,-5
COc1ccc(NC(=O)CN(C)C(=O)C2=COCCO2)cc1,3,i,-59*,36%,1,-13
COC(=O)c1cccc(NC(=O)c2cccc(OC)c2)c1,?,i,16,-41%,0,-10
CC[N+](C)(C)CC/C=C1/c2ccccc2Sc2ccc(Cl)cc21,1,i,-8,8%,-10,-12
CN(C)CC/C=C1\c2cc(F)ccc2CSc2ccccc21,5,i,-52*,-2%,-43,-4
O=C(c1ccc(Cl)cc1)C(CN1CCCCC1)c1ccccc1 (centres undefined),30,i,-73*,?,-26,-1
CC(C)NC(=O)c1ccc(CN2CCc3ccccc3C2)cc1,0,i,-66*,9%,-18,-2
